Laboratory results reported in PubChem BioAssay (NCATS).
Inconclusive results are not listed. Activity calls are given as the source filed them. Calls follow the shape of the dose curve; as a rule, active = well fitted inhibition curve with a large enough effect; inconclusive = small, poorly fitted or top-dose-only effect; inactive = flat fitted curve, though single readings scatter.

Tests used:
[1] = test system: P94_40; assay: qHTS profiling for inhibitors of Plasmodium falciparum proliferation (AID 504749);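 also: 0% = DMSO vehicle and full inhibition = artemisinin control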; conditions: P. falciparum in erythrocytes, SYBR Green DNA, 72 h; series mostly up to 28.7 µM
In short: (§1)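 Fluorescence of SYBR Green-bound parasite DNA, read at 485/535 nm, served as the growth measure. Infected erythrocytes were cultured with compound 72 h; artemisinin (0.29 uM) and DMSO wells defined the normalization range.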

[2] = test system: PAD; assay: as above; conditions: P. falciparum in erythrocytes, SYBR Green DNA, 72 h; series mostly up to 28.7 µM
In short: as §1

[3] = test system: PC15; assay: as above; conditions: P. falciparum in erythrocytes, SYBR Green DNA, 72 h; series mostly up to 28.7 µM
In short: as §1

[4] = test system: PC26; assay: as above; conditions: P. falciparum in erythrocytes, SYBR Green DNA, 72 h; series mostly up to 28.7 µM
In short: as §1

[5] = test system: PC49; assay: as above; conditions: P. falciparum in erythrocytes, SYBR Green DNA, 72 h; series mostly up to 28.7 µM
In short: as §1

[6] = test system: SC27B; assay: as above; conditions: P. falciparum in erythrocytes, SYBR Green DNA, 72 h; series mostly up to 28.7 µM
In short: as §1

[7] = test system: TAB109; assay: as above; conditions: P. falciparum in erythrocytes, SYBR Green DNA, 72 h; series mostly up to 28.7 µM
In short: as §1

[8] = test system: TAB113; assay: as above; conditions: P. falciparum in erythrocytes, SYBR Green DNA, 72 h; series mostly up to 28.7 µM
In short: as §1

[9] = test system: TAB165; assay: as above; conditions: P. falciparum in erythrocytes, SYBR Green DNA, 72 h; series mostly up to 28.7 µM
In short: as §1

[10] = test system: W2; assay: as above; conditions: P. falciparum in erythrocytes, SYBR Green DNA, 72 h; series mostly up to 28.7 µM
In short: as §1

[11] = test system: CRL-7250; assay: Cytotoxic Profiling of Annotated Libraries Using Quantitative High-Throughput Screening (AID 1296008); conditions: Five cell lines viability, CellTiter-Glo ATP luminescence, 48-72 h; stronger effect = lower value; as to max response: % is scaled to controls: 0 for no effect and ±100 for the full control effect
In short: (§2)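 Compounds were pin-transferred onto cells and incubated 48 or 72 hr at 37 degree Celsius, 95% humidity. CellTiter-Glo was added, plates sat 10 min at room temperature, then ATP-coupled luminescence was imaged as the viability read-out.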

[12] = test system: HEK293; assay: as above; conditions: Five cell lines viability, CellTiter-Glo ATP luminescence, 48-72 h; stronger effect = lower value
In short: as §2

[13] = test system: HaCat; assay: as above; conditions: Five cell lines viability, CellTiter-Glo ATP luminescence, 48-72 h; stronger effect = lower value
In short: as §2

[14] = test system: KB-3-1; assay: as above; conditions: Five cell lines viability, CellTiter-Glo ATP luminescence, 48-72 h, stronger effect = lower value
In short: as §2

[15] = test system: NIH3T3; assay: as above; conditions: Five cell lines viability, CellTiter-Glo ATP luminescence, 48-72 h; stronger effect = lower value
In short: as §2

[16] = test system: MCC-13; assay: qHTS assay to identify novel small-molecules to repurpose for Merkel cell carcinoma treatment (AID 1296009); conditions: MCC and control cell lines, CellTiter-Glo viability, 72 h; series mostly up to 46 µM; also: % is scaled to controls: 0 for no effect and ±100 for the full control effect
In short: (§3)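 Luminescence from CellTiter-Glo, read 10 min after addition at room temperature, reported viability following a 72 hr, 37 degree celsius treatment with NPC or MIPE compounds in titration; values normalized to plate controls.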

[17] = test system: MCC-26; assay: as above; conditions: MCC and control cell lines, CellTiter-Glo viability, 72 h; series mostly up to 46 µM
In short: as §3

[18] = test system: MKL-1; assay: as above; conditions: MCC and control cell lines, CellTiter-Glo viability, 72 h; series mostly up to 46 µM
In short: as §3
Also: nearly all actives have a fitted effect of over 60% in size.

CCOC(N)=O
inactive: Potency [1] | Potency [2] | Potency [3] | Potency [4] | Potency [5] | Potency [6] | Potency [7] | Potency [8] | Potency [9] | Potency [10] | max response [11] 1.79% | max response [12] -1.46% | max response [13] -12.1% | max response [14] -7.14% | outcome [15] | outcome [16] | outcome [17] | outcome [18]

O=C(O)c1ccc(OCCCOc2ccc(C(=O)O)cc2)cc1
inactive: Potency [1] | Potency [2] | Potency [3] | Potency [4] | Potency [5] | Potency [6] | Potency [7] | Potency [8] | Potency [9] | Potency [10] | max response [11] -0.605% | max response [12] -0.863% | max response [13] -3.27% | max response [14] 3.43% | max response [15] 2.41% | outcome [16] | outcome [18]

CC(C)(C)C(=O)OCOC(=O)[C@@H]1N2C(=O)[C@@H](NC(=O)[C@H](N)c3ccccc3)[C@H]2SC1(C)C
inactive: Potency [1] | Potency [2] | Potency [3] | Potency [4] | Potency [5] | Potency [6] | Potency [7] | Potency [8] | Potency [9] | Potency [10] | max response [11] -7.59% | max response [12] -3.05% | max response [13] -3.68% | max response [14] -7.55% | max response [15] -5.28% | outcome [16] | outcome [17] | outcome [18]

Nc1ccc(C(=O)Oc2ccccc2)c(O)c1
inactive: Potency [1] | Potency [2] | Potency [3] | Potency [4] | Potency [5] | Potency [6] | Potency [7] | Potency [8] | Potency [9] | Potency [10] | max response [11] 2.06% | max response [12] 0.228% | max response [13] -1.24% | max response [14] -4.49% | outcome [15] | outcome [16] | outcome [18]

CC(=O)N(CC(O)CO)c1c(I)c(C(=O)NCC(O)CO)c(I)c(C(=O)NCC(O)CO)c1I (configuration not stated)
inactive: Potency [1] | Potency [5] | Potency [6] | Potency [7] | outcome [11] | max response [12] 1.45% | max response [13] 3.3% | max response [14] -10.7% | outcome [15] | outcome [16] | outcome [17] | outcome [18]

CCCCCC(C)N (configuration not stated)
inactive: Potency [3] | Potency [4] | Potency [5] | Potency [6] | Potency [8] | Potency [9] | max response [11] -6.66% | max response [12] -4.16% | max response [13] -0.897% | max response [14] -3.94% | max response [15] 3.25% | outcome [16] | outcome [17] | outcome [18]

CN(C(=O)c1c(O)c2ccccc2n(C)c1=O)c1ccccc1
inactive: Potency [1] | Potency [2] | Potency [3] | Potency [4] | Potency [5] | Potency [6] | Potency [7] | Potency [9] | Potency [10] | max response [11] 0.215% | max response [12] -2.97% | max response [13] -1.18% | max response [14] 9.88% | outcome [15] | outcome [16] | outcome [17] | outcome [18]

Nc1ncnc(Nc2ccccc2)n1
inactive: Potency [1] | Potency [2] | Potency [3] | Potency [4] | Potency [5] | Potency [6] | Potency [7] | Potency [8] | Potency [9] | Potency [10] | max response [11] -1.48% | max response [12] -7.91% | max response [13] 0.531% | max response [14] 3.24% | outcome [15] | outcome [16] | outcome [17] | outcome [18]

CCCC(O)C(CC)CO (configuration not stated)
inactive: Potency [1] | Potency [2] | Potency [3] | Potency [4] | Potency [5] | Potency [6] | Potency [7] | Potency [8] | Potency [9] | Potency [10] | max response [11] -3.08% | max response [12] -1.45% | max response [13] -9.38% | max response [14] 9.23% | outcome [15] | outcome [16] | outcome [17] | outcome [18]

O=C(O)C(S)C(S)C(=O)O (configuration not stated)
inactive: max response [11] -6.2% | max response [12] -7.93% | max response [13] 3.59% | max response [14] -23% | outcome [15] | outcome [16] | outcome [18]

Cc1cc(=O)[nH]c(=S)[nH]1
inactive: Potency [1] | Potency [2] | Potency [3] | Potency [4] | Potency [5] | Potency [6] | Potency [7] | Potency [8] | Potency [9] | Potency [10] | max response [11] 1.13% | max response [12] -1.11% | max response [13] -13.5% | max response [14] -0.427% | outcome [15] | outcome [16] | outcome [17] | outcome [18]

NS(=O)(=O)c1cc2c(cc1C(F)(F)F)NCNS2(=O)=O
inactive: Potency [1] | Potency [2] | Potency [3] | Potency [4] | Potency [5] | Potency [6] | Potency [7] | Potency [8] | Potency [9] | Potency [10] | max response [11] -22.8% | max response [12] -7.43% | max response [13] 2.79% | max response [14] -0.385% | max response [15] -4.18% | outcome [16] | outcome [17] | outcome [18]
